Experimental data as given in PubChem BioAssay (NCI).
The panel holds about 83,000 compounds, 20% with a hit somewhere; the sample as a whole holds those more often.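 96-well plates, one dose, 48 hours. Percent growth reported; active if below 10.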 Activity calls are given as the source filed them.

The molecules below were run on NCI/ADR-RES ovarian (assay: NCI-60 one-dose screen, 48 h (100 = growth as untreated, 0 = no growth, -100 = all killed)). Conditions: 10 µM.
For CC(=O)OC/C=C(/C)C[P+](c1ccccc1)(c1ccccc1)c1ccccc1, the growth was 90.3% (inactive).
For C=CCN(CC=C)C(=O)[C@H](CC)[C@@H]1CC[C@@H](C)[C@@H]([C@H](C)[C@@H](O)[C@@H](C)C(=O)[C@H](CC)C2O[C@]3(C=CC(=O)[C@]4(CC[C@@](C)([C@H]5CC[C@](O)(CC)[C@H](C)O5)O4)O3)[C@H](C)C[C@@H]2C)O1 (some centres undefined), the growth was 16.8% (inactive).
Cc1c2c(nn1C(=O)c1nn(-c3ccc(Cl)cc3)cc1O)-c1ccccc1CC2 was tested, and the growth was 6% (active).
With O=C(CCn1cnc2c(cc(-c3ccccc3)n2-c2ccccc2)c1=O)Nc1ccc(F)cc1 the growth was 55.1% (inactive).
With COc1ccc(-c2onc(N)c2-c2cc(OC)c3c(c2)OCO3)cc1 the growth was -10.2% (active).
For CCCN(CCC)C(=O)[C@H](CC)[C@@H]1CC[C@@H](C)[C@@H]([C@H](C)[C@@H](O)[C@@H](C)C(=O)[C@H](CC)C2O[C@]3(C=C[C@@H](O)[C@]4(CC[C@@](C)([C@H]5CC[C@](O)(CC)[C@H](C)O5)O4)O3)[C@H](C)C[C@@H]2C)O1 (some centres undefined), the growth was -11.2% (active).
For CCOC(=O)c1cc(C(=O)c2cc(OC)c(OC)c(OC)c2)n2c1ccc1c3cccnc3ccc12, the growth was 33.9% (inactive).
For COc1cc(NC(=O)Nc2cnc(Nc3ccc(N4CCOCC4)cc3)nc2Oc2cccc(OC)c2)cc(OC)c1, the growth was 61% (inactive).
With Fc1ccc2[nH]cc(-c3nc(-c4ccsc4)cs3)c2c1 the growth was 80.8% (inactive).
In the case of IC(I)I, the growth is reported as 105% (inactive).
Cc1ccc(-n2c(C)nn3c(=O)c4c5c(sc4nc23)CN(C)CC5)cc1 was tested, and the growth was 101% (inactive).
CN(C)c1ccc(/C=N/NC(=O)c2ccccc2Nc2cccc(C(F)(F)F)c2)cc1 was tested, and the growth was 93% (inactive).
With N#CC1=C(N)Oc2cc(N)ccc2C1c1cccnc1 (centres undefined) the growth was 96.2% (inactive).
With O=C(CCCCNC(=O)c1nc(-c2ccccc2)n(-c2ccccc2)n1)NO the growth was 87.6% (inactive).
With COc1ccc(-c2cc(-c3ccc(OC)c(OC)c3)nc(SCCCC(=O)NO)n2)cc1 the growth was -34.7% (active).
For O=C(/C=C/C=C/c1c(C2CC2)nc2ccccc2c1-c1ccc(F)cc1)c1cccs1, the growth was 22.9% (inactive).
In the case of CC(C)N(CCOc1ccc(-c2nc3sccn3c2-c2ccnc(S(C)(=O)=O)n2)cc1)C(C)C, the growth is reported as 89.2% (inactive).
O=C(Nc1nc(-c2ccccc2)nc2c1sc(=S)n2-c1ccccc1)C(F)(F)F was tested, and the growth was 95.7% (inactive).
For O=C(CSc1nnc(-c2ccc(Cl)cc2)o1)Nc1ccc(C(=O)/C=C/c2ccc(Cl)cc2)cc1, the growth was 96.4% (inactive).
With C=CCn1c(SCC(=O)Nc2ccc(C(=O)/C=C/c3ccc(OC)cc3)cc2)nnc1-c1ccc(OC)c(OC)c1 the growth was 86.4% (inactive).
With CN1CCN(CC(=O)Nc2cccc(-n3cc(-c4ccncc4)c(-c4ccc(Cl)c(O)c4)n3)c2)CC1 the growth was 42.2% (inactive).
CCc1ccc(C2=NN(c3ccc(S(C)(=O)=O)cc3)C(=O)CC2)cc1 was tested, and the growth was 6.7% (active).
Cc1nn(-c2ccc(-c3ccc(OC(F)(F)F)cc3)cc2)c2nc(Cc3ccccc3)nc(N)c12 was tested, and the growth was 40.5% (inactive).
In the case of Cn1c2ccccc2c2c3[nH][nH]c(=O)c3c3c4ccccc4[nH]c3c21, the growth is reported as 68.5% (inactive).
With CC[C@H]1OC(=O)[C@H](C)[C@@H](O[C@H]2C[C@@](C)(OC)[C@@H](O)[C@H](C)O2)[C@H](C)[C@@H](O[C@@H]2O[C@H](C)C[C@H](N(C)C)[C@H]2O)[C@](C)(OC)C/C(C)=C2/O[C@@]1(C)C=C2C the growth was 65.4% (inactive).
C=C(C)[C@@H]1CC[C@]2(COCCC#N)CC[C@]3(C)[C@H](CC[C@@H]4[C@@]5(C)Cc6c([nH]c7ccccc67)C(C)(C)[C@@H]5CC[C@]43C)[C@@H]12 was tested, and the growth was 98.1% (inactive).
In the case of CC(=O)[C@H]1CC[C@]2(C)[C@@H]1CC[C@@H]1[C@@]3(C)CC(CCC#N)(CCC#N)C(=O)C(C)(C)[C@@H]3CC[C@]12C, the growth is reported as 90.5% (inactive).
For O=C1c2ccccc2C(=O)c2c1ccc(C(Br)Br)c2Cl, the growth was 64.6% (inactive).
For Cc1ccc(/C=C/C(=O)C(=O)/C=C/c2ccc(C)cc2)cc1, the growth was 103% (inactive).
Cc1cc(SCc2ccccc2)nc(N)n1 was tested, and the growth was 105% (inactive).
With CCCCCCCCCCCCCCCCCC[n+]1ccc2c(C)c3c(c(C)c2c1)c1cc(O)ccc1n3CC the growth was 72.3% (inactive).
For CN1CCc2c(sc3nc4n(-c5ccc(Cl)cc5)cnn4c(=O)c23)C1, the growth was 104% (inactive).
With CN1CCc2c(sc3nc4n(-c5ccc(Cl)cc5)c(=O)[nH]n4c(=O)c23)C1 the growth was 99% (inactive).
C[n+]1c2ccccc2nc2ccccc21 was tested, and the growth was 8.6% (active).
